Most compounds without a hit are left out; they make up all but 5.3% or so of the library.
Tau fibril FP = qHTS for Inhibitors of Tau Fibril Formation, Fluorescence Polarization. Microtubule-associated protein tau (Homo sapiens), P10636. actives 0.39% (n = 280,000). Potency, µM (doses to about 57.7 µM), for the others: at the highest dose activity, negative = inhibition, most hits filed as inhibitors. K18 P301L tau heparin fibrillization, Alexa594 FP, 6 h; further: potency means the concentration at half of the fitted maximal effect; nearly all actives have a fitted effect of over 55% in size
Target sequence (P10636 561-689 P618L limits assumed): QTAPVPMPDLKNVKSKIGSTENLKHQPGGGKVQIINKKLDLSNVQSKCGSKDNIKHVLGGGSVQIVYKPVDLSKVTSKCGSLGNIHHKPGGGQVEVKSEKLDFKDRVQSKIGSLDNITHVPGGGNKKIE
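Compound effects on tau fibrillization are measured by Alexa 594 fluorescence polarization (ex 555, em 632 nm). K18 P301L tau is used at 15 uM with 0.24 uM labeled tracer, and 20 uM heparin induces aggregation over 6 hr at 37 C.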
Sfp PPTase inh = qHTS Assay for Inhibitors of Bacillus subtilis Sfp phosphopantetheinyl transferase (PPTase); Biochemical Sfp PPTase activity, qHTS; Potency, µM, for the others: largest response in the series, negative = inhibition, hits mostly inhibitors; actives 3.5% (n = 310,000); AID 1490, 2009;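 further: the enzyme is Sfp with the accession as filed and its product quenches rhodamine fluorescence; potency means the concentration at half of the fitted maximal effect; 0% = enzyme reaction without inhibitor and -100% = no enzyme wells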
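After 15 min at room temperature with compound, 15 nM Sfp received 5 uM rhodamine-CoA plus 12.5 uM BHQ-2-ybbR (50 mM Hepes pH 7.6, 10 mM MgCl2). Rate came from the fluorescence difference over 30 min, ex 525/em 598 nm.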
Tau fluor counter = Counterscreen qHTS for Inhibitors of Tau Fibril Formation, Fluorescence Polarization; tau K18 P301L Alexa594 fluorescence, heparin fibrillization; actives 0.93% (n = 280,000); AID 1463, 2008; Potency, µM (series often up to 57.7 µM), for the others: top-dose activity change, negative = decrease; further: potency means the concentration at half of the fitted maximal effect; nearly all actives have a fitted effect of over 55% in size
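Human K18 P301L tau (15 uM unlabeled plus 0.24 uM Alexa 594-labeled, final) in 100 mM sodium acetate pH 7 was mixed with compound and 20 uM heparin and incubated 6 hr at 37 C.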
FBPA coupling cs = qHTS Assay for Inhibitors of Fructose-1,6-bisphosphate Aldolase from Giardia Lamblia: Coupling assay counterscreen; coupling enzyme system counterscreen, AmpLite Red fluorescence; activity change, negative = inhibition, % at 58.2 µM, hits read low; actives 0.67% (n = 290,000); AID 2472, 2010; in the data active means activity change below about -30%
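Compounds tested against the coupling enzymes alone at 57.5 uM final; readout was AmpLite Red fluorescence (525/598 nm) after 20 min at RT.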
JMJD2E inh = qHTS Assay for Inhibitors of Human Jumonji Domain Containing 2E (JMJD2E) | Lysine-specific demethylase 4E (Homo sapiens), B2RXH2 | JMJD2E catalytic domain, FDH-coupled NADH fluorescence (FDH is formaldehyde dehydrogenase) | Potency, µM (top dose mostly 57.1 µM), inactives show top-dose activity change, negative = inhibition, usual class: inhibitors | actives 1.6% (n = 230,000); active means well fitted inhibition curve with a large enough effect, not every such curve was filed as active; inconclusive means small, poorly fitted or top-dose-only effect, or another doubt; inactive means no such curve, though single readings can be large or run the other way;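 further: potency means the concentration at half of the fitted maximal effect; 0% = wells with enzyme and -100% = buffer wells without enzyme; nearly all actives have a fitted effect of over 50% in size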
Target sequence (B2RXH2 1-337 limits assumed): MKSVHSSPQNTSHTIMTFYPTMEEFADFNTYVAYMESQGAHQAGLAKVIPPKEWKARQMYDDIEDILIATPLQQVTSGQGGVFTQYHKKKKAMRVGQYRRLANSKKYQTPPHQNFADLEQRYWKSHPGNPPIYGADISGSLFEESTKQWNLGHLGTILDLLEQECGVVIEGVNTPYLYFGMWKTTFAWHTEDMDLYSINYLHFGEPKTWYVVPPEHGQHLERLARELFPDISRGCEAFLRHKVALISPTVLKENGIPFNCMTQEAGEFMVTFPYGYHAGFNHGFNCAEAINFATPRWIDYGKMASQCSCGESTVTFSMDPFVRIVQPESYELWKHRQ
Tau ThT inhib = qHTS for Inhibitors of Tau Fibril Formation, Thioflavin T Binding; Microtubule-associated protein tau (Homo sapiens), P10636; Potency, µM (series often up to 57.4 µM), inactives show at the top dose activity, negative = inhibition, most hits filed as inhibitors; recombinant tau K18 P301L (four-repeat tau fragment), heparin-induced fibrillization, ThT fluorescence; actives 2.1% (n = 270,000); further: potency means the concentration at half of the fitted maximal effect; nearly all actives have a fitted effect of over 55% in size
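Heparin-induced fibrillization of the P301L-mutant K18 repeat-domain fragment of human tau was followed by ThT binding in quantitative high-throughput format.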
The depositor's hits bear a star; ? = inconclusive; nt = no result given; [ ] = dose if it differs, or a comment. Unless noted, the call rests on the fitted dose curve; in most records, active means well fitted curve in the direction sought with a large enough effect; inconclusive means small, poorly fitted or top-dose-only effect, or another doubt; inactive means no such curve, though single readings can be large; an effect the other way counts as inactive or inconclusive. Unless noted, on the % scale 0 is the no-effect control and ±100 the full control effect.

SMILES	Tau fibril FP	Sfp PPTase inh	Tau fluor counter	FBPA coupling cs	JMJD2E inh	Tau ThT inhib
Cc1noc(NS(=O)(=O)c2ccc(N/C=C\C(=O)c3cccc4ccccc34)cc2)c1C	-5.1%	79.4µM*	-16.1%	11.4	-11.6%	10µM*
NC(=O)CC(NC(=O)c1ccccc1)c1ccc(NCCOc2ccccc2)c([N+](=O)[O-])c1 (centres undefined)	5.5%	0.0%	-15.0%	0.0	-6.9%	12.6µM*
COc1ccc(/C(C)=N/Nc2nc3ccccc3nc2C)cc1OC	?	0.1%	?	-1.5	-2.1%	12.6µM*
CCOc1ccc(S(=O)(=O)c2cn(Cc3ccc(C)cc3)c3ccc(OC)cc3c2=O)cc1	2.6%	nt	?	nt	nt	?
Cc1ccc(-c2nc3ccccn3c2Nc2ccccc2)o1	14.8%	20µM*	-21.8%	0.3	?	?
COc1cccc(=O)c2c(C)n(CC(=O)c3ccccc3)c(C)c12	9.1%	44.7µM*	?	-23.7	-11.2%	14.1µM*
O=C(CC(C(=O)O)c1ccc(Cl)cc1)c1ccccc1 (centres undefined)	6.8%	0.7%	-3.5%	9.5	5.7%	-12.0%
COc1cc(/C=N/NC(=O)/C(=C\c2ccc([N+](=O)[O-])cc2)NC(=O)c2ccccc2)cc(OC)c1O	15.4%	-17.2%	?	-3.0	-5.6%	28.2µM*
CCCC[C@@H]1CCCO[C@@](C(=O)NCc2ccccc2)(C(F)(F)F)C1	nt	7.7%	nt	-0.5	nt	nt
O=C(CNC(=O)c1ccccc1)OCC(=O)N1N=C(c2ccc(Cl)cc2)CC1c1ccco1 (centres undefined)	11.0%	-9.3%	-22.6%	0.0	-22.1%	?
CCc1c(C(=O)Nc2ccccc2)c(C)[nH]c(=S)c1C#N	-6.3%	56.2µM*	-10.0%	-5.9	?	-21.4%
COC(=O)C1=C(C)NC(C)=C(C(=O)OCCSc2ccccc2)[C@@H]1C	9.7%	6.2%	15.8µM*[quencher]	-0.1	?	-18.6%
COc1cc2cc(CN(Cc3nnnn3Cc3ccco3)C3CCCCC3)c(=O)[nH]c2cc1OC	?	10µM*	?	-33.4*	?	15.8µM*
C=CCOC(=O)N[C@@H](CC(C)C)/C(C(=O)OC)=C(\C)NCc1ccccc1	1.1%	-9.0%	2.6%	0.1	3.9%	7.5%
Nc1c(S(=O)(=O)O)cc(Nc2cccc3ccccc23)c2c1C(=O)c1ccccc1C2=O	nt	?	nt	-6.5	nt	nt
CCOCCn1ccc2c(OCC(=O)Nc3ccc(C(N)=O)cc3)cccc2c1=O	2.9%	nt	9.7%	nt	nt	-0.4%
COC(=O)/C=C1/SC(=NC(=O)c2ccc(F)cc2)NC1=O	-14.5%	28.2µM*	-15.1%	-1.2	-10.1%	?
O=C(N/N=C/c1ccc([N+](=O)[O-])cc1)c1ccc(COc2ccccc2-c2ccccc2)cc1	3.3%	12.7%	12.6µM*[quencher]	-0.4	?	?
O=C1CCCC2CCCCN12 (centres undefined)	9.7%[186 µM]	9.8%	2.5%[186 µM]	-1.9	nt	0.7%[186 µM]
COC(=O)c1c(-c2cccc(OC)c2)csc1N	2.7%	56.2µM*	-24.0%	-8.5	-15.7%	?
CN(C)c1ccc(C(=S)Nc2ccccc2)cc1	1.3%	-12.5%	-23.1%	3.1	-5.4%	?
Cc1cc(C)n(-c2ccc(C(F)(F)F)cc2[N+](=O)[O-])n1	5.9%	1.5%	-0.1%	2.1	4.2%	-4.9%
CNc1ccc(/C=C/C(=O)c2ccc3c(c2)OCCO3)cc1[N+](=O)[O-]	2.2%	-17.6%	?	-0.9	12.5%	2.51µM*
O=C(CP(=O)(c1ccccc1)c1ccccc1)N/N=C/c1cc(Br)cc(Br)c1O	7.5%	12.2%	-26.4%	2.0	?	?
